TGFb inhibitor = qHTS for Inhibitors of TGF-b; HepG2 CAGA-GFP TGF-b/SMAD3 reporter, GFP fluorescence, 18 h; TGF-beta stimulated, 500 pg/mL final; Potency, µM (doses to about 46.1 µM), actives largely listed as inhibitors; AID 588855, 2011; actives 1.2% (n = 410,000); note: nearly all actives have a fitted effect of over 65% in size
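Inhibition was scored as loss of TGF-beta-induced (500 pg/mL final, 18 hours, 37 degrees C) GFP in HEPG2 cells carrying a CAGA-GFP reporter, in DMEM with 1% FBS. Well GFP was summed per cell; Activity was normalised to unstimulated and stimulated DMSO wells, then concentration-response fitting.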
TDP1 cell noCPT = qHTS for Inhibitors of human tyrosyl-DNA phosphodiesterase 1 (TDP1): qHTS in cells in absence of CPT; AID 686978, 2013; actives 15% (n = 420,000); Potency, µM (top dose mostly 46.2 µM), usual class: inhibitors; DT40 Tdp1-/- hTDP1 cells, no CPT, ATP luminescence, 48 h; note: nearly all actives have a fitted effect of over 55% in size
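DT40 Tdp1-/-;hTDP1 cells, no CPT (DMSO vehicle only), 400 cells/well; compounds pin-transferred; ≥48 hr, 37 °C; CellTiter-Glo 30 min RT dark, luminescence read.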
S-ASM inh = Inhibitors of Secretory Acid Sphingomyelinase (S-ASM): qHTS; Sphingomyelin phosphodiesterase (Homo sapiens), P17405; placental ASM, HMU-PC fluorogenic substrate, 60 min; Potency, µM (titrated, usually from 57.5 µM), hits mostly inhibitors; actives 0.006% (n = 340,000)
Target sequence (P17405 47-631 limits assumed): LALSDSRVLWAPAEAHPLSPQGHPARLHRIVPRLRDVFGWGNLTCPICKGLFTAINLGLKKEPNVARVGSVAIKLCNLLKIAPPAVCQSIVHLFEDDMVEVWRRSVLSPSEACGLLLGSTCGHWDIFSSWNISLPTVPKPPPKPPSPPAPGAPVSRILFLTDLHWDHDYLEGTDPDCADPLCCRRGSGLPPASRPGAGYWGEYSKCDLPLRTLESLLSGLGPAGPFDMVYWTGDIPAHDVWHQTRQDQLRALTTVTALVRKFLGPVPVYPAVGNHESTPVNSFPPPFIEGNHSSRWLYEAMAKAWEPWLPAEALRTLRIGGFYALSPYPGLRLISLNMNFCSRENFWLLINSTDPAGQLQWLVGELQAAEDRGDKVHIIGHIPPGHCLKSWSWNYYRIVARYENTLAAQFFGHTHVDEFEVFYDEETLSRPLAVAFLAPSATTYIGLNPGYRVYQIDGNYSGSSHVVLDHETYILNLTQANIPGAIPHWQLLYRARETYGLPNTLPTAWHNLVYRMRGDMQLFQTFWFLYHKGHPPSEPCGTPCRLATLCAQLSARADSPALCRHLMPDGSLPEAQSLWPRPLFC
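Human placenta-derived ASM preincubated with compound 10 min at room temperature, then reacted with 9 uM (final) fluorogenic HMU-PC substrate for 60 min at 37 C. Stop solution raises pH to 10; fluorescence read at Ex 386/Em 447 nm.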
TDP1 cell CPT = qHTS for Inhibitors of human tyrosyl-DNA phosphodiesterase 1 (TDP1): qHTS in cells in presence of CPT; actives 12% (n = 420,000); chicken DT40 Tdp1-/-;hTDP1 cells + 20 nM CPT, ATP luminescence, 48 h; Potency, µM (highest dose often 46.2 µM), actives largely listed as inhibitors; note: nearly all actives have a fitted effect of over 55% in size
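Chicken DT40 Tdp1-/- cells stably complemented with human TDP1 were seeded at 400 cells/well in medium containing 20 nM camptothecin, exposed to pin-transferred compounds, and grown at 37 °C for at least 48 hr. Viability was read as ATP luminescence.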
HepG2 tox = qHTS for Inhibitors of TGF-b: Cytotox Counterscreen. HepG2 CAGA-GFP viability, ATP luminescence, 18 h. Potency, µM (highest dose often 46.1 µM), most hits filed as cytotoxic. actives 0.76% (n = 410,000). AID 588856, 2011
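CellTiter-Glo luminescence gave cytotoxicity after 18 hours at 37 degrees C. The cells were HepG2 CAGA-GFP in 1% FBS DMEM, stimulated with 500 pg/mL TGF-beta after compound addition. %Activity was normalised to no-cell wells (complete cell-killing) and DMSO (no toxicity), and curves were fitted and classified.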
IL1B secr inh = qHTS for Inhibitors of Inflammasome Signaling: IL-1-beta AlphaLISA Primary Screen; THP-1 LPS/ATP IL-1B secretion, AlphaLISA, 16 h; stronger effect = lower value; activity change, % at 57.5 µM; actives 4.7% (n = 360,000); in the data active = activity change below about -50%; inconclusive = mostly about -30% to -49%
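Secreted IL-1B measured by AlphaLISA bead assay after 16 h compound exposure of THP-1 cells; compounds (final up to 57.5 uM) added 1 h before LPS (250 ng/mL) and ATP (1.25 mM) stimulation; lower signal means less secretion.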
A number is an active result; ! = not active in a repeat. Hits are enriched below; roughly 19% of the tested compounds scored in any of these assays. Unless noted, calls come from the whole dose curve; as a rule, active = well fitted curve in the direction sought with a large enough effect; inconclusive = small, poorly fitted or top-dose-only effect, or another doubt; inactive = no such curve, though single readings can be large; an effect the other way counts as inactive or inconclusive.

`Cc1c(N2C(=O)/C(=C\C3CC=CCC3)SC2=S)c(=O)n(-c2ccccc2)n1C` (configuration not stated) gave TGFb inhibitor inactive, TDP1 cell noCPT inconclusive, S-ASM inh inactive, TDP1 cell CPT inconclusive, HepG2 tox inactive and IL1B secr inh -101.
Screening CCCN(CC(=O)Nc1ccccc1OC)C(=O)c1ccncc1 returned TGFb inhibitor inactive, TDP1 cell noCPT inactive, S-ASM inh inactive, TDP1 cell CPT inactive, HepG2 tox inactive and IL1B secr inh inactive.
For Cc1cc(C)cc(NC(=O)c2ncn(-c3ccccc3)n2)c1 the results were TGFb inhibitor inactive, TDP1 cell noCPT inconclusive, TDP1 cell CPT inactive and HepG2 tox inactive.
Screening COC(=O)Cn1c(O)c(N=NC(=O)c2ccc3c(c2)OCO3)c2ccccc21 returned TGFb inhibitor inactive, TDP1 cell noCPT inactive, S-ASM inh inactive, TDP1 cell CPT inconclusive, HepG2 tox inactive and IL1B secr inh inactive.
Screening COc1ccccc1C(=O)N=Nc1c(O)[nH]c2ccc([N+](=O)[O-])cc12 returned TGFb inhibitor inactive, TDP1 cell noCPT 23µM, S-ASM inh inactive, TDP1 cell CPT inconclusive, HepG2 tox inactive and IL1B secr inh inactive.
Screening O=S1(=O)CCO[C@H]2Cc3ccccc3[C@H]2N1Cc1ccccc1F returned TGFb inhibitor inactive, TDP1 cell noCPT inconclusive, S-ASM inh inactive, TDP1 cell CPT 23µM!, HepG2 tox inactive and IL1B secr inh inactive.
Fc1ccc(-c2nnc(-n3nnc4ccccc43)c3ccccc23)cc1 was read as TGFb inhibitor inactive, TDP1 cell noCPT 11.6µM, S-ASM inh inactive, TDP1 cell CPT inconclusive, HepG2 tox inactive and IL1B secr inh inactive.
`Cc1ccc(NC(=O)N2CCC(CN3CCCCCC3)CC2)c(Cl)c1` gave TGFb inhibitor inactive, TDP1 cell noCPT inconclusive, TDP1 cell CPT inconclusive and HepG2 tox inactive.
For CCOC(=O)c1c(C)[nH]c(C(=O)OCC(=O)NCc2ccc(C)cc2)c1C the results were TGFb inhibitor inactive, TDP1 cell noCPT inconclusive, S-ASM inh inactive, TDP1 cell CPT inconclusive, HepG2 tox inactive and IL1B secr inh inactive.
Cc1ccc(-c2c[nH]c(=S)n2-c2ccccc2F)cc1 was read as TGFb inhibitor inactive, TDP1 cell noCPT 23µM, S-ASM inh inactive, TDP1 cell CPT inconclusive, HepG2 tox inactive and IL1B secr inh inactive.
Screening Cc1cnc(SCc2ccccn2)nc1C1CCCN(C(=O)c2coc3c2C(=O)CCC3)C1 (configuration not stated) returned TDP1 cell noCPT 23.1µM and TDP1 cell CPT inconclusive.
CSc1cccc(NC(=O)C2CCCN(S(=O)(=O)c3ccc4c(c3)CCCN4C(C)=O)C2)c1 (configuration not stated) was read as TGFb inhibitor inconclusive, TDP1 cell noCPT 21µM, TDP1 cell CPT 18µM and HepG2 tox inactive.
Screening Cc1ccc(C)c(NC(=O)Cn2c(=O)n(CC3CCCO3)c(=O)c3ccccc32)c1 (configuration not stated) returned TGFb inhibitor inactive, TDP1 cell noCPT inconclusive, TDP1 cell CPT inactive and HepG2 tox inactive.
For CCOC(=O)c1ccc(N=C2SC(C(=O)Nc3ccccc3)CC(=O)N2C)cc1 (configuration not stated) the results were TGFb inhibitor inactive, TDP1 cell noCPT inactive, TDP1 cell CPT inactive and HepG2 tox inactive.

Source: PubChem (National Center for Advancing Translational Sciences (NCATS))
